Measurements reported in article PMC4336329 (PLoS ONE, 2015).
The whole screen tested about 310,000 compounds, of which about 2,200 (0.71%) showed an effect of 50% or more. Effects have a minus sign here. Shown is part of a subset that was picked to be rich in strong results.

target: human ether-à-go-go-related gene (hERG) potassium channel (human, UniProt Q12809); assay: primary screen, population patch clamp on CHO cells stably expressing hERG; higher = less effect of the substance
Sequence (Q12809 whole entry, looked up): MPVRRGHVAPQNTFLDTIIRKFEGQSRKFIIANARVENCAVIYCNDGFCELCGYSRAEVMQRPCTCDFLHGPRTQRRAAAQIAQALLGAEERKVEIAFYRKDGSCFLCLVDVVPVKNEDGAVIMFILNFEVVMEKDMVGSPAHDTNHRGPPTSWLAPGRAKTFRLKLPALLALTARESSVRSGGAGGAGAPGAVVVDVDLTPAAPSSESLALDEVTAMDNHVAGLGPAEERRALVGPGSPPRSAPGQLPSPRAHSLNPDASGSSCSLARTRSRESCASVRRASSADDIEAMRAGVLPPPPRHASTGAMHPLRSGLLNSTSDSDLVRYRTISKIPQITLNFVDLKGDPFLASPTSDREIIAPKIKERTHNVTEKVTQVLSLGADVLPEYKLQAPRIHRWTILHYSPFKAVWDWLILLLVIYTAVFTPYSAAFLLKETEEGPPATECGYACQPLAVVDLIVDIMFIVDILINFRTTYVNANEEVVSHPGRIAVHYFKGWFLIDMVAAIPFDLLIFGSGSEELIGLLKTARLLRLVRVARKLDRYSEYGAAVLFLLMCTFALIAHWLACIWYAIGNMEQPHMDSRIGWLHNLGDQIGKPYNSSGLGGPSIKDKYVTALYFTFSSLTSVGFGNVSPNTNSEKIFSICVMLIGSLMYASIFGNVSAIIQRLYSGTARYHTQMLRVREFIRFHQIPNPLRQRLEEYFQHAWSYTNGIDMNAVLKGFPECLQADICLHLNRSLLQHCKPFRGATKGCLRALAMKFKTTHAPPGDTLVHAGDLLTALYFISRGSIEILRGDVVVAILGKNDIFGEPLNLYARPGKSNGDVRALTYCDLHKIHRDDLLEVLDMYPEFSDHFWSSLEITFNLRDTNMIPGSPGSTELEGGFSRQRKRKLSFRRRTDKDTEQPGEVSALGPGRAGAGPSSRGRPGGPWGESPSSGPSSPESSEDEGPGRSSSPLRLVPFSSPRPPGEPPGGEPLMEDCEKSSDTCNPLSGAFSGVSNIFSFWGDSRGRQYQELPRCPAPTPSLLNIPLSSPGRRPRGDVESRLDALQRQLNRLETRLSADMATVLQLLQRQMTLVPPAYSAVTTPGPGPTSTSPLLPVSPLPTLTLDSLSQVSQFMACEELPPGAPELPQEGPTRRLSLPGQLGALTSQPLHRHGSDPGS

Row | Structure (SMILES) | hERG current change (%, negative = inhibition) at 1uM
1 | CCOCCCn1c(=NC(C)=O)c(C#N)cc2c(=O)n3ccccc3nc21 | 11.7%
2 | O=C1N(c2ccc(Cl)cc2)C(c2cccnc2)N2CCCN12 (stereo not drawn) | 6.95%
3 | CCCCNC(=O)[C@H]1C[C@H]1[C@@H](O)[C@H](CO)NC(=O)[C@H](Cc1ccccc1)NC(=O)OC(C)(C)C | 11.5%
4 | COc1ccc(C(=O)C[n+]2cn(C(F)F)c3ccccc32)c(F)c1.[Br-] | -0.738%
5 | Cc1ccc(N(CC(=O)NCC2CCCO2)C(=O)Cn2nnc(-c3cccs3)n2)cc1 (stereo not drawn) | 2.07%
6 | CCN(CC)S(=O)(=O)c1cccc(C(=O)NCCc2ccccc2)c1 | -5.67%
7 | CCNC(=O)c1cc2c(=O)n3cccc(C)c3nc2n(Cc2ccc(C)cc2)c1=N | -97.1%
8 | Cc1ccc(-n2nc(C(=O)N3CCOCC3)cc2-c2ccc(Cl)cc2)cc1 | -87.4%
9 | Cc1ccc(C(=O)NCC(=O)N2CCCCCCC2)cc1 | 20.7%
10 | Cl.O=S(=O)(NC1CCN(Cc2ccccc2)CC1)c1ccc2ccccc2c1 | 4.69%
11 | CCOc1ccc(CN2CCN(CCCc3ccccc3)CC2CCO)cc1 (stereo not drawn) | -80.9%
12 | CSc1ccc(/C=C(/NC(=O)c2ccccc2)C(=O)N2CCN(C)CC2)cc1 | -48.7%
13 | CN1CCN(CC(=O)Nc2ccc([N+](=O)[O-])cc2C(=O)c2ccccc2)CC1 | -91.5%
14 | CC(C)[C@H](NC(=O)CCn1nnc2ccccc2c1=O)C(=O)O | 17.3%
15 | Cc1cccc2cc(C#N)c(NCCCn3ccnc3)nc12 | -11.1%
16 | Cn1c(N)c(C(=O)COC(=O)CSc2ccc(Cl)cc2)c(=O)n(C)c1=O | -2.13%
17 | COCCCN(Cc1ccco1)C(=O)Cn1ncc2c([nH]c3ccccc32)c1=O | -5.46%
18 | COc1ccc(N=C2SC(CC(=O)Nc3ccccc3)C(=O)N2CCN2CCOCC2)cc1 (stereo not drawn) | 3.66%
19 | CC(C)Cc1ccc(C(C)C(N)=NCCc2ccccc2)cc1.Cl (stereo not drawn) | -16%
20 | COc1ccccc1NC(=O)N1CCCC1C(=O)Nc1ccc2c(c1)OCO2 (stereo not drawn) | 2.76%
21 | COc1ccccc1C(=O)Nc1ccnn1C1CCN(Cc2ncc[nH]2)CC1 | 6%
22 | CCO[C@@H]1OC(C(=O)N2CCN(C)CC2)=C[C@H](c2csc3ccccc23)[C@H]1CCCO | 0.669%

Row | Structure (SMILES) | hERG current change (%, negative = inhibition) at 1uM
23 | c1coc(CNc2c3c(nc4ccccc24)CCC3)c1 | -82%
24 | CCn1c(SCC(=O)Nc2cc(NC(C)=O)ccc2OC)nnc1-c1cccnc1 | 7.42%
25 | O=C(CNC(=O)/C(=C/c1ccccc1)NC(=O)c1ccc(Br)cc1)OCc1ccccc1 | 2.24%
26 | OCCC1CN(C2CCN(c3ccccc3)CC2)CCN1Cc1ccc(F)c(F)c1 (stereo not drawn) | -71.1%
27 | COc1ccc(C(=O)C2CCCN(Cc3cnc(C)s3)C2)cc1OC (stereo not drawn) | 2.68%
28 | CNNC(=S)NCCC1=CCCCC1 | 10.2%
29 | Cc1ccc(CNS(=O)(=O)c2ccc3c(c2)C(C)(C)C(=O)N3C)cc1 | 7.06%
30 | Brc1ccc(OCCCCN2CCCCC2)cc1 | -11.6%
31 | CCOC(=O)Cn1c2c(c(=N)c3c1CCC3)CCCC2.Cl | 12.8%
32 | CC(C)Cc1cc(CN2CCC(CO)(Cc3ccccc3)CC2)[nH]n1 | -42.9%
33 | COc1ccc(/C=C/CN2CCCC(CCC(=O)NCc3ccc(F)c(F)c3)C2)cc1 (stereo not drawn) | -54.3%
34 | CCOc1ccc(-c2nc(-c3ccccc3C)no2)cc1 | 10.9%
35 | COc1ccc2[nH]c(C)c(CCN(Cc3cccs3)C(=S)Nc3ccccc3)c2c1 | 6.37%
36 | NC(=O)C1CCCc2c1n(Cc1ccccc1)c1ccccc21 (stereo not drawn) | 9.63%
37 | CCN(Cc1ccc(O)cc1)CC1CCCN(CCc2cccc(F)c2)C1 (stereo not drawn) | -8.8%
38 | CCC(=O)Nc1ccc(N2CCN(C(=O)c3cccs3)CC2)cc1 | 3.02%
39 | CC[n+]1c(/C=C/c2ccc(N(C)C)cc2)ccc2ccccc21.[I-] | -27%
40 | CC(=O)n1cc(/C=N/NC(=O)c2cccc(O)c2)c2ccccc21 | 13.7%
41 | CCCCCCCCCCOC(=O)Cn1c(COc2ccccc2)[n+](C)c2ccccc21.[Cl-] | -46.5%
42 | COc1ccc(OC)c(N2C(=O)CC(Cc3cc(C)cc(C)c3)C2=O)c1 (stereo not drawn) | 5.71%
43 | COc1cccc(-c2nc(CS(=O)(=O)CC(=O)NCCC(C)C)c(C)o2)c1 | 14.4%
44 | O=C1C2CCCN2C(=O)N1CCCCN1CCN(c2ccc(F)cc2)CC1 (stereo not drawn) | -10%

Row | Structure (SMILES) | hERG current change (%, negative = inhibition) at 1uM
45 | O=C(COc1ccc(Br)cc1F)NC1CCN(Cc2ccccc2)CC1 | -64.8%
46 | O=C1CC(c2ccc(S(=O)(=O)NC3CC3)cc2)CN1 (stereo not drawn) | 2.43%
47 | CCCNC(=O)CN(Cc1ccccc1F)S(=O)(=O)c1ccc(C)cc1 | 5.85%
48 | COc1ccc(N2CCC(CNS(=O)(=O)c3cccc(C(F)(F)F)c3)C2)cc1 (stereo not drawn) | 4.38%
49 | CCCCCCCNC1=CC(=O)CC(c2ccco2)C1 (stereo not drawn) | -77.6%
50 | Cc1ccc(Nc2nc(Cl)nc(NC(C)(C)C)n2)cc1 | 11.9%
51 | COc1ccc(NC(=O)C2CCN(C(=O)c3ccc(OC)cc3)CC2)cc1 | -69.6%
52 | COc1ccc(C(=O)/C=C/c2cn(CN3CCN(C)CC3)c3ccccc23)cc1 | -3.29%
53 | CSc1ccc(/C=C2\CCn3c2nc2cc(C(=O)O)ccc2c3=O)cc1 | 15.6%
54 | C/C(=N\Nc1nc2ccccc2[nH]1)c1ccccn1 | -55.5%
55 | CCOC(=O)c1[nH]c2ccc(F)cc2c1NC(=O)CN1CCN(C/C=C/c2ccccc2)CC1 | -77.3%
56 | COc1cc(CNC(=O)CCCC/C=C/C(C)C)ccc1O | 11.8%
57 | COc1ccc(C(=O)N2CCN(Cc3ccccn3)CC2)cc1.O=C(O)C(=O)O | 3.65%
58 | N=c1n(CCOc2ccccc2)c2ccccc2n1CCN1CCOCC1 | -10%
59 | COc1cc2cc(C(c3nnnn3C(C)(C)C)N3CCc4ccccc4C3)c(=O)[nH]c2cc1OC (stereo not drawn) | -3.88%
60 | O=C(CN1CCN(S(=O)(=O)N2CCCCCC2)CC1)Nc1ccc(Br)cc1 | -3.27%
61 | CCOC(=O)c1cc2[nH]c3ccccc3c2[n+](-c2ccc([N+](=O)[O-])cc2)c1N.O=C([O-])C(F)(F)F | -13.8%
62 | Cc1cccn2c(=O)c3cc(C(=O)NCc4ccc(F)cc4)c(=N)n(CC4CCCO4)c3nc12 (stereo not drawn) | -81.8%
63 | O=C(Nc1cccc(Cl)c1N1CCOCC1)c1ccc(Br)o1 | 4.08%
64 | CCN1CCc2nc3ccccc3c(C(=O)Nc3ccc(NC(C)=O)cc3)c2C1 | 12.4%
65 | Cc1c(C(=O)NCc2ccccc2CN2CCCC2)oc2ccc(F)cc12 | -57.4%
66 | Cc1ccc(NCc2nnc(SCc3ccc(C#N)cc3)n2Cc2ccco2)c(C)c1 | -54.9%
